About 83,000 compounds went through this panel and 20% of them were active in at least one assay; those are over-represented in the sample as a whole.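 Treatment: one concentration, 48 hours, 96-well format. Scoring: percent growth, with anything below 10 considered active.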 Activity calls are given as the source filed them.

The test system of one assay is CCRF-CEM leukemia. In words: NCI-60 one-dose screen, 48 h (100 = growth as untreated, 0 = no growth, -100 = all killed). The following applies: 10 µM unless noted.
For `COc1ccc(-c2cc(Cc3cccs3)c(=O)n(Cn3cncn3)n2)cc1`, the growth was 102% (inactive).
Regarding `CC1=CSC2=NCCN12`, the growth is 93.6% (inactive).
As to `Cc1ccc(NC(=O)Nc2ccc(-c3cccnc3)cc2N2CCC(CO)CC2)cc1`, the growth is 34.7% (inactive).
For the compound `COc1ccc2c(c1)C(=O)c1c-2c(OCCCN(C)C)nc2cc(Br)ccc12`, the growth was -27.6% (active).
As to `CCC(CC)NCCCCCNc1cc(OC)cc2cccnc12`, the growth is 114% (inactive).
Consider `COc1cc(C2C=C(c3ccc(C)cc3)Nc3nc(SC)[nH]c(=O)c32)ccc1Oc1ccnc2cc(Cl)ccc12` (centres undefined), for which the growth is 67.5% (inactive).
For the compound `O=c1[nH]c(=O)n(C2CC(O)C(CO)O2)cc1C(F)(F)F` (centres undefined), the growth is -30.2% (active).
`Nc1nc(Cl)c2[nH]cnc2n1`: the growth was 115% (inactive).
Consider `OC(CCC(O)(c1ccccc1)c1ccccc1)(c1ccccc1)c1ccccc1`, for which the growth is 33.5% (inactive).
Take `C[C@]12C[C@H](O)[C@H]3[C@@H](CCC4=CC(=O)CC[C@@]43C)[C@@H]1CC[C@@H]2C(=O)CO`: the growth was 78.1% (inactive).
Still for that read-out and setting: under `COC(=O)[C@]12CC[C@@H](C)[C@H](C)[C@@H]1C1=CC[C@@H]3[C@@]4(C)C=C(O)C(=O)[C@@]5(C)COC(=C54)C[C@@]3(C)[C@]1(C)CC2` stands -60.8% (active).
Same read-out and setting: the value for `C=C(C)[C@@H]1C/C=C(/C=O)CC[C@@H]2O[C@@]2(C)CC/C=C(\C)CC1` was 137% (inactive); that for `CCCOc1ccc2c(c1)CC[C@@H]1[C@@H]2CC[C@@]2(C)[C@H]1CC[C@]2(C)O` was 72.8% (inactive); that for `C/C(=N\N1CC(=O)NC1=O)c1ccc([N+](=O)[O-])o1` was 106% (inactive).
Take `CCC1=C(c2ccc(OC)cc2)C(C)(C)Oc2cc(O)c(CN3CCCC3)cc21`: the growth was 69.2% (inactive).
Take `COc1ccc(Cn2cc3c(c2-c2ccccc2)CCc2cncnc2-3)cc1`: the growth is 42.6% (inactive).
Turning to `CCC(CCC(C)C1CCC2C3CC=C4CC(O)CCC4(C)C3CCC12C)C(C)C` (centres undefined) (tested in a mixture with another compound), the growth was 60% (inactive).
On to `COc1cc(OC)c2sc(-c3ccc(-n4cncc4-c4ccc(N)cc4)cc3)nc2c1`, for which the growth was 60.5% (inactive).
Consider `CCn1c2c(c3ccccc31)SC1c3cccn3CCN1C2=S` (centres undefined), for which the growth is 81.2% (inactive).
On the same count and under the same terms, the value for `COc1ccc(CCN2CCCN3C2=Nc2ccccc2S3(=O)=O)cc1` was 19.4% (inactive); that for `O=C(Nc1ncc([N+](=O)[O-])s1)c1cccc([N+](=O)[O-])c1` was 33% (inactive); that for `N#Cc1cnc2cc(OC[C@H](O)CO)c(NC(=O)CC3CSSC3)cc2c1Nc1ccc(OCc2cccc(F)c2)c(Cl)c1` was -81.8% (active).
For the compound `O=C(CSCC(=O)N/N=C/c1ccccc1O)N/N=C\c1ccccc1O`, the growth was 3.39% (active).
For the compound `CC(C)(C)c1ccc(S(=O)(=O)O)s1`, the growth is 102% (inactive).
For `CSC1=Nc2c(c(C)c(-c3ccccc3)n2CCCN2CCCCC2)C2=NC(=O)C[C@H](C)N12`, the growth is 20.7% (inactive).
Same read-out and setting: the value for `CC(=O)Oc1ccc(C23c4ccccc4C2(OC(C)=O)c2cc(OC(C)=O)ccc23)cc1` (centres undefined) was 41.8% (inactive).
`COc1ccc2c(c1)C(=O)c1c-2c(OCCN(C)C)nc2cc(OC)ccc12`: the growth is 13.7% (inactive).
`O=C1NCN(CCO)CN1`: the growth is 99.7% (inactive).
As to `CC(=O)NCCSC(=O)C(=O)SCCNC(C)=O`, the growth was 119% (inactive).
Take `CCc1[nH]nc(-c2ccc(OC)cc2)c1-c1ccccc1OCCN(CC)CC`: the growth was 84.5% (inactive).
Turning to `Cc1cc(NC(=O)Nc2cccc3ccccc23)no1`, the growth was 107% (inactive).
Turning to `NC(=O)c1ccccc1NC(=O)c1ccccc1Cl`, the growth is 97.3% (inactive).
On to `CCCCCCCC/C=C\CCCCCCCCOc1ccccc1CC(=O)NCC[N+]1(C)CCCC1`, for which the growth was 39.3% (inactive).
Take `c1ccc(-n2nnnc2-c2cccc3ccccc23)cc1`: the growth was 9.58% (active).
Turning to `O=C1c2ccccc2C(=O)c2c1cccc2-n1nnc2ccccc21`, the growth is 80.9% (inactive).
With `CCC(O)C(C)(C)C` (centres undefined), the growth was 116% (inactive).
With `Clc1ccc([C@@H]2C[C@@H]3Cc4cc(Br)c5ccccc5c4N2O3)c(Cl)c1`, the growth was 66.5% (inactive).

A further assay deals with MOLT-4 leukemia. The assay is described as above. The conditions noted are these: 10 µM unless noted.
On to `COc1ccc(-c2cc(Cc3cccs3)c(=O)n(Cn3cncn3)n2)cc1`, for which the growth is 93% (inactive).
Regarding `CC1=CSC2=NCCN12`, the growth was 102% (inactive).
On the same count and under the same terms, under `Cc1ccc(NC(=O)Nc2ccc(-c3cccnc3)cc2N2CCC(CO)CC2)cc1` stands 17.6% (inactive); under `COc1ccc2c(c1)C(=O)c1c-2c(OCCCN(C)C)nc2cc(Br)ccc12`, 21.1% (inactive).
For `CCC(CC)NCCCCCNc1cc(OC)cc2cccnc12`, the growth was 98.1% (inactive).
On to `COc1cc(C2C=C(c3ccc(C)cc3)Nc3nc(SC)[nH]c(=O)c32)ccc1Oc1ccnc2cc(Cl)ccc12` (centres undefined), for which the growth was 63.9% (inactive).
Turning to `O=c1[nH]c(=O)n(C2CC(O)C(CO)O2)cc1C(F)(F)F` (centres undefined), the growth is 31.8% (inactive).
Consider `Nc1nc(Cl)c2[nH]cnc2n1`, for which the growth is 114% (inactive).
For `OC(CCC(O)(c1ccccc1)c1ccccc1)(c1ccccc1)c1ccccc1`, the growth is 18.5% (inactive).
For `C[C@]12C[C@H](O)[C@H]3[C@@H](CCC4=CC(=O)CC[C@@]43C)[C@@H]1CC[C@@H]2C(=O)CO`, the growth is 116% (inactive).
Still for that read-out and setting: the value for `COC(=O)[C@]12CC[C@@H](C)[C@H](C)[C@@H]1C1=CC[C@@H]3[C@@]4(C)C=C(O)C(=O)[C@@]5(C)COC(=C54)C[C@@]3(C)[C@]1(C)CC2` was -72.1% (active); that for `C=C(C)[C@@H]1C/C=C(/C=O)CC[C@@H]2O[C@@]2(C)CC/C=C(\C)CC1` was 133% (inactive).
Regarding `CCCOc1ccc2c(c1)CC[C@@H]1[C@@H]2CC[C@@]2(C)[C@H]1CC[C@]2(C)O`, the growth was 75.9% (inactive).
Take `C/C(=N\N1CC(=O)NC1=O)c1ccc([N+](=O)[O-])o1`: the growth is 99.5% (inactive).
Regarding `CCC1=C(c2ccc(OC)cc2)C(C)(C)Oc2cc(O)c(CN3CCCC3)cc21`, the growth was 66.3% (inactive).
Take `COc1ccc(Cn2cc3c(c2-c2ccccc2)CCc2cncnc2-3)cc1`: the growth is 80% (inactive).
Still for that read-out and setting: under `CCC(CCC(C)C1CCC2C3CC=C4CC(O)CCC4(C)C3CCC12C)C(C)C` (centres undefined) (tested in a mixture with another compound) stands 70.6% (inactive); under `COc1cc(OC)c2sc(-c3ccc(-n4cncc4-c4ccc(N)cc4)cc3)nc2c1`, 46.9% (inactive).
The same measure, in the same setting: under `CCn1c2c(c3ccccc31)SC1c3cccn3CCN1C2=S` (centres undefined) stands 88.8% (inactive); under `COc1ccc(CCN2CCCN3C2=Nc2ccccc2S3(=O)=O)cc1`, 24.7% (inactive).
Same read-out and setting: the value for `O=C(Nc1ncc([N+](=O)[O-])s1)c1cccc([N+](=O)[O-])c1` was 27.8% (inactive); that for `N#Cc1cnc2cc(OC[C@H](O)CO)c(NC(=O)CC3CSSC3)cc2c1Nc1ccc(OCc2cccc(F)c2)c(Cl)c1` was -90.1% (active).
`O=C(CSCC(=O)N/N=C/c1ccccc1O)N/N=C\c1ccccc1O`: the growth was -4.94% (active).
In the case of `CC(C)(C)c1ccc(S(=O)(=O)O)s1`, the growth was 76.1% (inactive).
With `CSC1=Nc2c(c(C)c(-c3ccccc3)n2CCCN2CCCCC2)C2=NC(=O)C[C@H](C)N12`, the growth is 67.6% (inactive).
On to `CC(=O)Oc1ccc(C23c4ccccc4C2(OC(C)=O)c2cc(OC(C)=O)ccc23)cc1` (centres undefined), for which the growth is 67.6% (inactive).
For `COc1ccc2c(c1)C(=O)c1c-2c(OCCN(C)C)nc2cc(OC)ccc12`, the growth is -7.63% (active).
For `O=C1NCN(CCO)CN1`, the growth is 121% (inactive).
As for `CC(=O)NCCSC(=O)C(=O)SCCNC(C)=O`, the growth was 112% (inactive).
As to `CCc1[nH]nc(-c2ccc(OC)cc2)c1-c1ccccc1OCCN(CC)CC`, the growth was 85.8% (inactive).
On the same count and under the same terms, under `Cc1cc(NC(=O)Nc2cccc3ccccc23)no1` stands 106% (inactive).
Same read-out and setting: the value for `NC(=O)c1ccccc1NC(=O)c1ccccc1Cl` was 63.7% (inactive); that for `CCCCCCCC/C=C\CCCCCCCCOc1ccccc1CC(=O)NCC[N+]1(C)CCCC1` was 65% (inactive).
Consider `c1ccc(-n2nnnc2-c2cccc3ccccc23)cc1`, for which the growth was 29.8% (inactive).
On the same count and under the same terms, under `O=C1c2ccccc2C(=O)c2c1cccc2-n1nnc2ccccc21` stands 96% (inactive); under `CCC(O)C(C)(C)C` (centres undefined), 111% (inactive).
Take `Clc1ccc([C@@H]2C[C@@H]3Cc4cc(Br)c5ccccc5c4N2O3)c(Cl)c1`: the growth is 78% (inactive).

The values are drawn from PubChem BioAssay (NCI).
